Results filed as inconclusive are left out. Activity calls are given as the source filed them. Calls follow the shape of the dose curve; as a rule, active = well fitted curve in the direction sought with a large enough effect; inconclusive = small, poorly fitted or top-dose-only effect, or another doubt; inactive = no such curve, though single readings can be large; an effect the other way counts as inactive or inconclusive.

Potency data for 15 compounds are collected here from PubChem BioAssay (NCATS).

Experiment [1] can be described thus: qHTS of pediatric cancer cell lines to identify multiple opportunities for drug repurposing: Primary screen for control Hh wild type fibroblast cells (AID 1347106). Also: nearly all actives have a fitted effect of over 55% in size. In short, it runs like this:
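Cells (500-1,000/well) in growth media were settled 5 h at 37 degrees C, then given compounds for 48 h. Viability was read as CellTiter-Glo luminescence. Primary runs used MIPE at 11 points (0.78 nM-46 µM) and NPC at 8 points (0.59 nM-46 µM); follow-ups used 11 points.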

A short description of experiment [2]: qHTS of pediatric cancer cell lines to identify multiple opportunities for drug repurposing: Primary screen for Rh30 cells (AID 1347107). Also: nearly all actives have a fitted effect of over 75% in size. In short, it runs like this: (§1)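 Cells (500-1,000/well) rested 5 h, then received compounds for 48 h; metabolically active cells were measured by CellTiter-Glo luminescence. Final concentrations spanned up to 46 µM (MIPE, 11-point) or 0.59 nM-46 µM (NPC, 8-point) in primary screens, 11-point in follow-ups.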
On the technique in general: qHTS replaces the single test concentration by a dilution series.

The nature of experiment [3]: qHTS of pediatric cancer cell lines to identify multiple opportunities for drug repurposing: Primary screen for Rh41 cells (AID 1347108). Also: nearly all actives have a fitted effect of over 70% in size. In outline: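 Primary screen of approved and investigational compounds on cells in growth media at 37 degrees C, 5% CO2. MIPE set at 11-point and NPC set at 8-point dilutions; viability scored by ATP-based luminescence at 48 hours.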

Experiment [4] is described as follows: qHTS of pediatric cancer cell lines to identify multiple opportunities for drug repurposing: Confirmatory screen for NB1643 cells (AID 1347109). Also: nearly all actives have a fitted effect of over 45% in size. In short, it runs like this: as §1
Experiment [5] is described as follows: qHTS of pediatric cancer cell lines to identify multiple opportunities for drug repurposing: Confirmatory screen for A673 cells (AID 1347110).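 Also: cells exposed to compound for 48 h before the viability read; nearly all actives have a fitted effect of over 65% in size.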 In outline:
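Viability was read as ATP luminescence (CellTiter-Glo) after 48 h of compound exposure at 37 C in A673 cells seeded at 500-1,000/well. Titrations reached 46 uM final, with 11 points in the confirmatory screen. Concentration-response curves were fitted directly.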

Experiment [6] can be described thus: qHTS of pediatric cancer cell lines to identify multiple opportunities for drug repurposing: Confirmatory screen for SK-N-MC cells (AID 1347111).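 Also: cells exposed to compound for 48 h before the readout; nearly all actives have a fitted effect of over 70% in size.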 In short, it runs like this:
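Seed 500-1,000 cells/well; rest 5 h at 37 degrees C. Pin-transfer compounds, 11-point titration. Incubate 48 h. Add CellTiter-Glo, 15 min RT, read luminescence.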

A short description of experiment [7]: qHTS of pediatric cancer cell lines to identify multiple opportunities for drug repurposing: Confirmatory screen for BT-12 cells (AID 1347112). Also: nearly all actives have a fitted effect of over 55% in size. In outline: as §1
Experiment [8] in a line: qHTS of pediatric cancer cell lines to identify multiple opportunities for drug repurposing: Confirmatory screen for DAOY cells (AID 1347114). Also: nearly all actives have a fitted effect of over 65% in size. In short, it runs like this: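 Viability measured as metabolically active cells via CellTiter-Glo luminescence following 48 hours of compound exposure, 11-point dilutions in confirmatory testing. 500-1,000 cells/well plated 5 hours before dosing; controls were DMSO and 2.3 µM bortezomib.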

The nature of experiment [9]: qHTS of pediatric cancer cell lines to identify multiple opportunities for drug repurposing: Confirmatory screen for NB-EBc1 cells (AID 1347115).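 Also: cells exposed to compound for 48 h before the viability read; nearly all actives have a fitted effect of over 45% in size.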 In short, it runs like this:
as §1

The nature of experiment [10]: qHTS of pediatric cancer cell lines to identify multiple opportunities for drug repurposing: Confirmatory screen for BT-37 cells (AID 1347117). Also: nearly all actives have a fitted effect of over 55% in size. In short, it runs like this:
as §1

Experiment [11] in a line: qHTS of pediatric cancer cell lines to identify multiple opportunities for drug repurposing: Confirmatory screen for TC32 cells (AID 1347118).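 Also: cells exposed to compound for 48 h before the read; nearly all actives have a fitted effect of over 65% in size.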 In short, it runs like this: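 Measured quantity: luminescence from CellTiter-Glo, reflecting metabolically active TC32 cells following 48 h of compound. Curves came straight from multi-point titrations, with 8 or 11 points in primary and 11 in confirmatory screening.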

Experiment [12] can be described thus: qHTS of pediatric cancer cell lines to identify multiple opportunities for drug repurposing: Confirmatory screen for MG 63 (6-TG R) cells (AID 1347119). Also: nearly all actives have a fitted effect of over 55% in size. In outline: as §1
Experiment [13] in a line: qHTS of pediatric cancer cell lines to identify multiple opportunities for drug repurposing: Confirmatory screen for control Hh wild type fibroblast cells (AID 1347121). Also: nearly all actives have a fitted effect of over 70% in size. In short, it runs like this: as §1
The nature of experiment [14]: qHTS of pediatric cancer cell lines to identify multiple opportunities for drug repurposing: Confirmatory screen for U-2 OS cells (AID 1347122). Also: nearly all actives have a fitted effect of over 65% in size. In short, it runs like this: as §1
Experiment [15] is described as follows: qHTS of pediatric cancer cell lines to identify multiple opportunities for drug repurposing: Confirmatory screen for Rh41 cells (AID 1347123). Also: nearly all actives have a fitted effect of over 60% in size. In outline:
as §1

Experiment [16] in a line: qHTS of pediatric cancer cell lines to identify multiple opportunities for drug repurposing: Confirmatory screen for RD cells (AID 1347124). In outline: as §1
A short description of experiment [17]: qHTS of pediatric cancer cell lines to identify multiple opportunities for drug repurposing: Confirmatory screen for Rh18 cells (AID 1347125). Also: nearly all actives have a fitted effect of over 55% in size. In short, it runs like this: as §1
A short description of experiment [18]: qHTS of pediatric cancer cell lines to identify multiple opportunities for drug repurposing: Confirmatory screen for Rh30 cells (AID 1347126). Also: nearly all actives have a fitted effect of over 55% in size. In outline: as §1
Experiment [19] is described as follows: qHTS of pediatric cancer cell lines to identify multiple opportunities for drug repurposing: Confirmatory screen for Saos-2 cells (AID 1347127). Also: nearly all actives have a fitted effect of over 60% in size. In outline:
as §1

Experiment [20] in a line: qHTS of pediatric cancer cell lines to identify multiple opportunities for drug repurposing: Confirmatory screen for OHS-50 cells (AID 1347128). In outline: as §1
Potency is read from the fitted curve at half-maximal effect.

With `CC(C)C[C@H](NC(=O)[C@H](Cc1ccccc1)NC(=O)c1cnccn1)B(O)O`, the Potency in experiment [1] was 74.3 nM (active); in experiment [2] it was 93.5 nM (active); in experiment [3] it was 29.6 nM (active); in experiment [4] it was 0.0369 µM (active); in [5], 0.0465 µM (active); in [6] it was 0.0131 µM (active). The Potency in experiment [7] was 0.0465 µM (active); in experiment [8] it was 0.0131 µM (active); in experiment [9], 46.5 nM (active); in experiment [10], 0.0465 µM (active); in experiment [11], 0.0414 µM (active); in experiment [12], 20.8 nM (active). Also, the Potency in [13] was 827 nM (active); in [14], 0.0585 µM (active); in [15] it was 0.0165 µM (active); in experiment [16], 41.4 nM (active); in experiment [17] it was 0.0465 µM (active); in experiment [18] it was 233 nM (active). In addition, the Potency in [19] was 0.208 µM (active); in experiment [20], 0.0737 µM (active).

As for `CC1Cc2ccccc2N1NC(=O)c1ccc(Cl)c(S(N)(=O)=O)c1` (stereo not given), the Potency entry in experiment [1] and in [3] was “inactive” in each case.

`c1cnc2cc3c(cc2n1)C1CNCC3C1`: the Potency entry in [1], in experiment [2], in experiment [3], in experiment [4], in [5] and in experiment [6] was “inactive” in each case. Also, the Potency result in experiment [7], in experiment [8], in [9], in [10], in [12] and in experiment [13] was “inactive” in each case. The Potency result in experiment [14], in experiment [15], in [16] and in experiment [20] was “inactive” in each case.

On to `CN(C)c1ccc(O)c2c1C[C@H]1C[C@H]3[C@H](N(C)C)C(=O)C(C(N)=O)=C(O)[C@@]3(O)C(=O)C1=C2O`, for which the Potency entry in experiment [1], in experiment [2], in experiment [3], in experiment [4], in experiment [5] and in experiment [7] was “inactive” in each case. Besides, the Potency entry in [9], in [10], in [13], in experiment [14], in experiment [15] and in experiment [16] was “inactive” each time. Further, the Potency result in [17], in [19] and in [20] was “inactive” in each case. In addition, the Potency in experiment [11] is 5.85 µM (active).

Take `CC1(C)CCC(C)(C)c2cc(NC(=O)c3ccc(C(=O)O)cc3)ccc21`: the Potency entry in [1], in experiment [2] and in experiment [3] was “inactive” each time.

Turning to `Clc1ccc(C(Cn2ccnc2)OCc2ccsc2Cl)c(Cl)c1` (stereo not given), the Potency result in experiment [1], in experiment [2], in experiment [3], in experiment [13] and in experiment [18] was “inactive” each time. The Potency is 14.7 µM (active) in experiment [4]; 20.8 µM (active) in [5]; 11.7 µM (active) in experiment [6]; 16.5 µM (active) in experiment [7]; 7.37 µM (active) in experiment [10]; 11.7 µM (active) in experiment [11]. The Potency in [17] was 14.7 µM (active); in [19], 10.4 µM (active); in experiment [20], 11.7 µM (active).

With `Nc1ccn([C@@H]2O[C@H](CO)[C@@H](O)C2O)c(=O)n1` (stereo not given in full), the Potency entry in [1], in experiment [2], in [3], in experiment [4], in experiment [7] and in experiment [8] was “inactive” each time. Further, the Potency entry in experiment [9], in experiment [12], in [13], in experiment [14], in experiment [15] and in experiment [16] was “inactive” each time. The Potency entry in experiment [18], in experiment [19] and in experiment [20] was “inactive” in each case. For the same compound, in [5], the Potency was 16.5 µM (active).

On to `O=C(OC1C[C@H]2CC[C@@H](C1)[N+]21CCCC1)C(O)(c1ccccc1)c1ccccc1` (stereo not given in full), for which the Potency entry in experiment [1], in experiment [2] and in [3] was “inactive” each time.

Take `CN1CCC(=C2c3ccccc3CCc3sccc32)CC1`: the Potency result in experiment [1] and in [3] was “inactive” throughout.

With `CN1C(C(=O)Nc2ccccn2)=C(O)c2sccc2S1(=O)=O`, the Potency entry in experiment [1] and in experiment [3] was “inactive” throughout.

On to `N=C(N=C(N)N)N1CCOCC1`, for which the Potency entry in [1] and in experiment [3] was “inactive” throughout.

With `C[Se]CCC(N)C(=O)O` (stereo not given), the Potency result in experiment [1] and in experiment [3] was “inactive” throughout.

In the case of `Cc1ccc(Nc2nccc(N(C)c3ccc4c(C)n(C)nc4c3)n2)cc1S(N)(=O)=O`, the Potency entry in [1], in experiment [2], in experiment [10], in [12] and in experiment [16] was “inactive” in each case. The Potency is 18.5 µM (active) in experiment [6], 18.5 µM (active) in experiment [14] and 10.4 µM (active) in [15].

As for `COc1cc(OC)c(C(=O)CCCN2CCCC2)c(OC)c1`, the Potency entry in experiment [1] and in experiment [3] was “inactive” in each case.

On to `Cc1c(C(=O)NN2CCCCC2)nn(-c2ccc(Cl)cc2Cl)c1-c1ccc(Cl)cc1`, for which the Potency result in experiment [1], in [2], in experiment [3], in experiment [13] and in [16] was “inactive” in each case. Further, the Potency in [5] was 20.8 µM (active); in [6], 7.37 µM (active); in [8], 23.3 µM (active); in experiment [11], 23.3 µM (active); in [14], 16.5 µM (active); in experiment [15], 18.5 µM (active). Also, in experiment [19], the Potency was 20.8 µM (active).
